Consider 20 molecules from the antibiotic and cytotoxicity screens of Wong et al. (2023).

Hit rate of the full screen: of about 39,000 compounds, about 3,300 (8.5%) were called active. This is one part of a sample in which actives are shown more often than they occur.

This assay has as its system HepG2. The assay can be described thus: cytotoxicity call (relative viability < 0.9). The note with it: 10 µM.
For the molecule `Nc1ncnc2c1ncn2[C@@H]1O[C@H](COP(=O)(O)O)[C@@H](O)[C@H]1O`, the cytotoxicity call was “inactive”.
Regarding `O=C1C(O)=C(O)C(=O)C(O)=C1O`, the cytotoxicity call is “active”.
With `CCc1nc2ccc(C(=O)NCCOc3ccc(OC)cc3)cn2c1N(CC)Cc1cccc(Br)c1`, the cytotoxicity call was “inactive”.
Then `CN1CCN(C(=O)C[C@H]2CC[C@H]3[C@@H](COC[C@H](O)CN3CC3CCCC3)O2)CC1`, with “inactive”; and `CCOC(=O)CC(=O)N1CCSC1COc1ccccc1OC` (centres undefined), with “active”; and `C[C@@H]1CN([C@@H](C)CO)C(=O)Cc2cc(NS(=O)(=O)c3cn(C)cn3)ccc2O[C@@H]1CN(C)S(=O)(=O)c1ccc(Cl)cc1`, with “inactive”.
In the case of `C[C@@H]1CCCCO[C@H](CN(C)C(=O)NC2CCCCC2)[C@H](C)CN([C@@H](C)CO)C(=O)c2cc(NS(=O)(=O)c3ccc(Cl)cc3)ccc2O1`, the cytotoxicity call is “inactive”.
Regarding `CCN(CC)C(=O)C(C#N)=Cc1cc(O)c(O)c([N+](=O)[O-])c1`, the cytotoxicity call was “inactive”.
With `C[C@@H]1CN([C@@H](C)CO)C(=O)c2cc(NC(=O)Nc3ccc(C(F)(F)F)cc3)ccc2O[C@@H](C)CCCCO[C@H]1CN(C)C`, the cytotoxicity call is “inactive”.
Then `C[C@H](CO)N1C[C@H](C)[C@H](CN(C)Cc2ccc(Oc3ccccc3)cc2)Oc2ccc(NC(=O)Nc3ccc(C(F)(F)F)cc3)cc2C1=O`, with “active”; and `CC(C)=CCc1c(O)cc2oc(C)cc(=O)c2c1O`, with “inactive”.
For `CC1(C)SC2C(NC(=O)C(N)c3ccc(O)cc3)C(=O)N2C1C(=O)O` (centres undefined), the cytotoxicity call was “inactive”.
In the case of `C[C@H](CO)N1C[C@H](C)[C@@H](CN(C)Cc2ccc(C(F)(F)F)cc2)Oc2ccc(NC(=O)Nc3ccccc3)cc2C1=O`, the cytotoxicity call was “active”.
Consider `C[C@@H]1CCCCO[C@@H](CN(C)CC2CCCCC2)[C@H](C)CN([C@H](C)CO)C(=O)c2cc(NC(=O)Nc3ccc(C(F)(F)F)cc3)ccc2O1`, for which the cytotoxicity call is “active”.
As for `C[C@H]1CCCCO[C@@H](CN(C)C(=O)Nc2cccc3ccccc23)[C@@H](C)CN([C@@H](C)CO)C(=O)c2cc(NC(=O)Cc3ccccc3)ccc2O1`, the cytotoxicity call was “active”.
As to `Cc1noc(C)c1C(=O)OCC(=O)NC1CC1`, the cytotoxicity call is “inactive”.
On to `COc1ccc([C@H]([C@H](Cc2ccccc2)OC(C)=O)N(C/C=C/[C@@H](OC(C)=O)c2ccccc2)[C@@H](Cc2ccccc2)C(OC)OC)cc1`, for which the cytotoxicity call is “active”.
In the case of `Cc1ccc(S(=O)(=O)N(C)C[C@H]2Oc3ccc(NC(=O)NC(C)C)cc3C(=O)N([C@@H](C)CO)C[C@H]2C)cc1`, the cytotoxicity call is “inactive”.
`C[C@H]1CN([C@@H](C)CO)C(=O)c2cccc(NC(=O)Nc3cccc4ccccc34)c2O[C@@H]1CN(C)S(=O)(=O)c1ccc(Cl)cc1`: the cytotoxicity call was “inactive”.
For `C[C@@H]1CN([C@H](C)CO)C(=O)c2cc(NC(=O)CCC(F)(F)F)ccc2O[C@@H](C)CCCCO[C@@H]1CN(C)Cc1ccc(C(=O)O)cc1`, the cytotoxicity call is “inactive”.
